From PubChem BioAssay (NCATS)
Inconclusive results are not listed. Values without a mark were called inactive. Calls follow the shape of the dose curve; as a rule, active = well fitted inhibition curve with a large enough effect; inconclusive = small, poorly fitted or top-dose-only effect, or effect the other way; inactive = flat fitted curve, though single readings scatter.

Molecular target: Ubiquitin carboxyl-terminal hydrolase 2 (Homo sapiens) (UniProt O75604)
Experiment: qHTS Validation Assay for Inhibitors of Ubiquitin-specific Protease USP2a Using CHOP2 as the Reporter (AID 463106)
Conditions: USP2a cleavage of CHOP2 reporter, enzymatic; series mostly up to 38.3 µM; activity, negative = inhibition: at the top concentration
Text: NIH Molecular Libraries Screening Centers Network [MLSCN]
NIH Chemical Genomics Center [NCGC]
PI Name: Nicholson, Ben. Progenra Inc, Malvern, PA
Homeostasis of cellular proteins is maintained through a combination of synthesis and degradation. The pathway that accounts for the majority of protein degradation is the ubiquitin-proteasomal pathway. Ubiquitin (Ub) is highly conserved in all cells and the generation of a multi-Ub chain typically targets proteins for degradation by the proteasome. However, ubiquitination is highly reversible and dynamic. Deubiquitination, the reverse process, is catalyzed through the action of enzymes referred to as isopeptidases or deubiquitinating enzymes (DUBs). This group of enzymes is collectively responsible for maintaining adequate pools of free ubiquitin and regulating the ubiquitination status of cellular proteins. The class of DUBs referred to as the ubiquitin-specific proteases (USP) family functions endoproteolytically to cleave Ub chains from a wide range of protein substrates. USP2a deubiquitinates fatty acid synthase (FASN) which has recently been identified as an emerging oncology target. To identify inhibitors of USP2a a cell-free assay was employed.
The reporter enzyme chosen is an enterokinase called CHOP2, which is activated when the Ub is cleaved by USP2. The free and now activated reporter can subsequently act on its reporter substrate. […] The assay was developed by Progenra, Inc. and has been licensed for sale by LifeSensors, Inc. as Ub-CHOP2-Reporter-Kit (#PR1101).
NCGC Assay Protocol Summary:
The assay buffer, prepared fresh at the day of the assay, contains 20mM Tris-HCl pH 8.0, 2mM CaCl2, 2mM beta-Mercaptoethanol, 0.05% CHAPS. 3ul of 20nM (10nM final) USP2 core, which is stored on ice, is dispensed into a medium-binding black solid Kalypsys 1,536 well plate using the Kalypsys dispenser. The assay plate is then pinned with 23nL compound with the Kalypsys pintool in columns 5-48. The controls are pinned as follows: column 1 two-fold dilutions of 2M NEM in duplicate; column 2 2M NEM (final concentration 38.2mM); column 3&4 DMSO. The assay plate is incubated at RT for 30min. Subsequently, 1.5uL of 100nM (25nM final) Ub-CHOP2 and 1.5uL of 100nM (25nM final) Reporter Substrate (both stored on ice and protected from light) were dispensed into the plate using the Kalypsys dispenser. Plates were read after 60min RT incubation on a ViewLux (Perkin Elmer) plate reader using the following wavelengths Ex 485nm /Em 531nm.
Data were normalized to the to AC100 inhibition (NEM). Concentration-response curves were fitted to the normalized data and the concentration-response curves were then classified based on curve quality (r2), response magnitude and degree of measured activity. The time zero reading was used to flag fluorescence artifacts.
Keywords: ubiquitination, deubiquitination, proteases, profluorescent, MLSMR, MLPCN, NIH Roadmap, qHTS, NCGC

Chain of Ubiquitin carboxyl-terminal hydrolase 2 (Homo sapiens) (O75604 whole entry, looked up): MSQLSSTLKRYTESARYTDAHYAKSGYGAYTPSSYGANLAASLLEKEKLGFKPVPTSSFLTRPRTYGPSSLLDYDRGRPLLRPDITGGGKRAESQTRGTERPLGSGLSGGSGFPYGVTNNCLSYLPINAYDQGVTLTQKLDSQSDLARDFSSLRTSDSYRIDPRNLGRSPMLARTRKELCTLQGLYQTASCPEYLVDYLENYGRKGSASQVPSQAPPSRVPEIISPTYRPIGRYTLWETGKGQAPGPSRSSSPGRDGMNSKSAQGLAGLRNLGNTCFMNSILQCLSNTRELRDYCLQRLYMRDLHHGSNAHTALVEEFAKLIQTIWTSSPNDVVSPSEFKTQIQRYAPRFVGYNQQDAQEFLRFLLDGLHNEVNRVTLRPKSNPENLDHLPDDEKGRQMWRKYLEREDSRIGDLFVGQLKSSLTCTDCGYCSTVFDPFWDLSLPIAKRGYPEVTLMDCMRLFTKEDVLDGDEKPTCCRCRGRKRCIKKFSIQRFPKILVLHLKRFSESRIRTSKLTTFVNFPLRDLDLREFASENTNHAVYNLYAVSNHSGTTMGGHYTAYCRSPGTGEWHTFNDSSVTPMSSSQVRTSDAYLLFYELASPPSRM

Going from `NCCCCN` to `NCCCNCCCCNCCCN`, the “activity, negative = inhibition” value rises from 0.686% to 0.996%.

Compared with `NCCC1CCCC(CCN)N1` (stereo not given), `NCC(O)C1CCCCCCC1` (stereo not given) is lower in “activity, negative = inhibition” value: 7.24% for the first, 3.09% for the second.

Going from `Cc1nc(N=Nc2ccc(C(=O)O)cc2)c(COP(=O)(O)O)c(C=O)c1O` to `CCCc1c(OCCCOc2ccc(OCC(=O)O)cc2)ccc(C(C)=O)c1O`, the “activity, negative = inhibition” value falls from -1.31% to -6.81%.

Compared with `c1ccc2c(c1)CCC[C@H]2Nc1nc2ccccc2[nH]1`, `O=c1cc(-c2ccccc2)[nH]c2nc(Cl)ccc12` is higher in “activity, negative = inhibition” value: 4.38% for the first, 6.02% for the second.

Going from `COc1cc2c(CCNC(C)=O)c[nH]c2cc1O` to `CC(=O)N[C@@H](Cc1c[nH]c2ccccc12)C(=O)OCc1cc(C(F)(F)F)cc(C(F)(F)F)c1`, the “activity, negative = inhibition” value falls from 4.75% to 2.94%.

Going from `CN(C)CCCc1cc(C(=O)Nc2ccc(-c3ccncc3)cc2)ccc1O` to `CN(C)CCC(c1ccc(Br)cc1)c1ccccn1` (stereo not given), the “activity, negative = inhibition” value rises from -1.48% to 2.26%.

First: O=c1cc(O)cc(/C=C/c2ccc(O)c(O)c2)o1
Second: O=C(O)Cc1ccc(O)c(O)c1
The “activity, negative = inhibition” value of the first is lower: -3.05% for the first, -1.04% for the second.

Compared with `COc1ccc(CCN(C)CCc2ccc(OC)c(OC)c2)cc1OC`, `COC(=O)C(C)(N)Cc1ccc(O)cc1` (stereo not given) is higher in “activity, negative = inhibition” value: -0.564% for the first, 0.0455% for the second.

Going from `N=C(N)SCCN` to `N=C(N)c1ccc(OCCCCCOc2ccc(C(=N)N)cc2)cc1` (tested in a mixture with another compound), the “activity, negative = inhibition” value rises from 1.63% to 4.86%.

First: COc1ccccc1N1CCN(CCCNc2c(C)c(=O)n(C)c(=O)n2C)CC1
Second: COCc1nc2c([nH]1)c(=O)n(C)c(=O)n2CC(C)C
The “activity, negative = inhibition” value of the first is lower: -0.138% for the first, 1.39% for the second.

Going from `Cc1cc(Cn2cnc3c2C[C@@H](C(=O)O)N(C(=O)C(c2ccccc2)c2ccccc2)C3)ccc1N` to `c1ccc(C(NCCNC(c2ccccc2)c2ccccc2)c2ccccc2)cc1`, the “activity, negative = inhibition” value falls from 2.32% to -3.94%.

Compared with `C=C(C)C1CC=C(C(=O)O)CC1` (stereo not given), `O=C(O)CCC(=O)N1CCCC1C(=O)O` (stereo not given) is lower in “activity, negative = inhibition” value: 1.86% for the first, -0.452% for the second.

First: CCn1c(=O)[nH]c2cc(Cl)c(Cl)cc21
Second: CCc1ccc2c(-c3cccc(Cl)c3)nc(=O)n(CC)c2n1
The “activity, negative = inhibition” value of the first is lower: -1.19% for the first, -0.772% for the second.

Compared with `CC(=O)NNC(=O)N1Cc2ccccc2Oc2ccc(Cl)cc21`, `Nc1ccc(N2C(=O)c3ccccc3C2=O)c(Cl)c1` is higher in “activity, negative = inhibition” value: -0.544% for the first, 1.01% for the second.

First: NC(N)=NC(N)=Nc1ccccc1
Second: CCOC(=O)C12CC1/C(=N/O)c1ccccc1O2 (stereo not given)
The “activity, negative = inhibition” value of the first is lower: -0.294% for the first, 0.337% for the second.

Going from `NC(Cc1cccc(-c2ccccc2CP(=O)(O)O)c1)C(=O)O` (stereo not given) to `N[C@@H](Cc1ccc(F)cc1)C(=O)O`, the “activity, negative = inhibition” value falls from 3.41% to 1.02%.

Going from `c1ccc2nc(C3=NCCN3)ccc2c1` to `CC1CNCCN1S(=O)(=O)c1cccc2cnccc12` (stereo not given), the “activity, negative = inhibition” value rises from -0.858% to 1.5%.

Going from `CN1CCCC1CCOC(C)(c1ccccc1)c1ccc(Cl)cc1` (stereo not given) to `CCCOC(=O)c1c(-c2ccccc2)nc(CC)c(C(=O)SCC)c1CCC`, the “activity, negative = inhibition” value falls from -0.384% to -0.439%.

Going from `OCC1NCC(O)C(O)C1O` (stereo not given) to `CCCCC[C@H](CC(=O)NO)C(=O)N[C@H](C(=O)N1CCC[C@H]1CO)C(C)C`, the “activity, negative = inhibition” value falls from 2.64% to -1.75%.

Going from `O=C(O)c1cc2cc(F)ccc2[nH]1` to `CNC(=O)c1cc2c(cn1)[nH]c1ccccc12`, the “activity, negative = inhibition” value rises from -3.51% to 2%.
